High-throughput results from PubChem BioAssay.
Vaccinia inh: Vaccinia orthopox stage-specific inhibition; AID 1053133; activity change (mCherry), % (concentration not given with the values); actives 0.01% (n = 89,000); Vaccinia-infected cells, mCherry/Venus stage reporter fluorescence; stronger effect = lower value; in the data active means activity change below about -37%, passing the limit was not always enough; tested in A549 cells
Large screens that a line does not name were inactive. The entries come from a sample that favours hits as a whole.

CN(C)CC(=O)N1CC2(C1)[C@@H](c1ccccc1)[C@@H](CO)N2C(=O)C1CCCCC1	none
CCNC(=O)C[C@H]1C=C[C@@H](NS(=O)(=O)c2ccc(C)cc2)[C@@H](CO)O1	none
C[C@H]1CN([C@@H](C)CO)C(=O)c2cc(-c3cccc(F)c3)cnc2O[C@H]1CN(C)C(=O)Nc1cc(F)ccc1F	none
C[C@H]1CN([C@@H](C)CO)S(=O)(=O)c2ccc(-c3cccnc3)cc2O[C@H]1CN(C)C(=O)c1cccc(F)c1	none
Cc1noc(C)c1NC(=O)N(C)C[C@H]1Oc2c(NC(=O)CCCCCC(=O)Nc3ccccc3N)cccc2C(=O)N([C@@H](C)CO)C[C@H]1C	none
C/C=C/c1ccc([C@H]2[C@@H](CN(C)S(C)(=O)=O)N(C(C)=O)[C@H]2CO)cc1	none
O=S(=O)(NCC[C@@H]1CC[C@H](NS(=O)(=O)c2cccc(F)c2)[C@H](CO)O1)c1cccc(F)c1	none
O=C(O)C[C@H]1CC[C@@H](NC(=O)c2ccncc2)[C@@H](CO)O1	none
CCNC(=O)c1cc2c(c(-c3cccc(-c4cccc(F)c4)c3)n1)[C@@H](CCO)N([S@](=O)C(C)(C)C)C2	none
O=C(C[C@@H]1CC[C@@H](NC(=O)Nc2ccccc2)[C@H](CO)O1)NCc1ccccn1	none
CCS(=O)(=O)Nc1ccc2c(c1)C(=O)N(C)[C@H]1CC[C@@H](CC(=O)NC)O[C@@H]1CO2	none
CC(C)CC#Cc1cnc2c(c1)C(=O)N([C@@H](C)CO)C[C@@H](C)[C@@H](CN(C)C(=O)c1cnccn1)O2	none
COc1cccc(S(=O)(=O)N2CCC3(CC2)CN(C(=O)Nc2cccc(F)c2)[C@H](CO)c2[nH]c4cc(OC)ccc4c23)c1	none
CN1CCN(C(=O)c2cc3c(c(-c4cccc(Br)c4)n2)[C@H](CCO)N([S@@](=O)C(C)(C)C)C3)CC1	none
C[C@H](CO)N1C[C@H](C)[C@H](CN(C)S(=O)(=O)c2cccs2)Oc2c(NC(=O)C3CC3)cccc2C1=O	none
CC(=O)N1[C@@H](CO)[C@H](c2ccccc2)C12CN(C(=O)c1ccccc1)C2	none
N#C[C@@H]1[C@@H](c2ccc(C3=CCCCC3)cc2)[C@@H](CO)N1C(=O)NC1CCCCC1	none
C[C@@H]1CN([C@H](C)CO)C(=O)c2cccc(NS(C)(=O)=O)c2O[C@H]1CN(C)Cc1ccncc1	none
C[C@H](CO)N1C[C@H](C)[C@@H](CN(C)C)Oc2ncc(-c3cccc(C(=O)N(C)C)c3)cc2C1=O	none
Cc1ccc(S(=O)(=O)N[C@H](C(=O)NCCN=[N+]=[N-])C(C)C)cc1	none
COCCNC(=O)c1cc2c(c(-c3cccc(-c4cccc(F)c4)c3)n1)[C@@H](CCO)N([S@](=O)C(C)(C)C)C2	none
CO[C@@H]1CN(C)C(=O)c2cc(NC(C)=O)ccc2OC[C@H](C)N(C(=O)c2ccccc2F)C[C@H]1C	none
C[C@@H]1CN([C@H](C)CO)C(=O)c2cc(NC(=O)CCCN(C)C)ccc2O[C@@H](C)CCCCO[C@H]1CN(C)S(=O)(=O)c1ccc(Cl)cc1	none
C[C@H]1CN([C@@H](C)CO)S(=O)(=O)c2ccc(C3=CCCC3)cc2O[C@H]1CN(C)Cc1ccccn1	none
CCCNC(=O)c1cc2c(c(-c3cccc(-c4cccc(F)c4)c3)n1)[C@H](CCO)N([S@@](=O)C(C)(C)C)C2	Vaccinia inh -46.5
CN1CCN(C(=O)c2cc3c(c(-c4cccc(C#CCC5CCCC5)c4)n2)[C@@H](CCO)N(S(=O)C(C)(C)C)C3)CC1 (some centres undefined)	Vaccinia inh -65.3
C[C@@H]1CN([C@H](C)CO)C(=O)c2cc(NS(C)(=O)=O)ccc2O[C@@H](C)CCCCO[C@H]1CN(C)CC1CC1	none
COc1ccccc1-c1cccc(-c2nc(C(=O)N3CCN(C)CC3)cc3c2[C@@H](CCO)N([S@](=O)C(C)(C)C)C3)c1	none
CC(C)C#Cc1ccc([C@H]2[C@@H](CO)N3C(=O)CN(C(=O)NC4CCCCC4)C[C@@H]23)cc1	none
C[C@@H]1CN([C@H](C)CO)C(=O)c2cccc(NC(=O)Nc3ccc4c(c3)OCO4)c2O[C@@H]1CN(C)S(=O)(=O)c1ccc(Cl)cc1	none
C[C@@H]1CN([C@H](C)CO)C(=O)c2cc(N(C)C)ccc2O[C@@H]1CN(C)S(=O)(=O)c1ccc(F)cc1	none
O=C(NCC1CC1)[C@@H]1[C@@H](CO)[C@@H]2Cn3c(ccc(-c4ccccc4)c3=O)[C@@H]2N1CC1CC1	none
C[C@@H]1CN([C@H](C)CO)S(=O)(=O)c2ccc(-c3cccc(C#N)c3)cc2O[C@H]1CN(C)C(=O)c1cccnc1	none
Cc1noc(C)c1NC(=O)N(C)C[C@@H]1OCCCC[C@H](C)Oc2ccc(NS(=O)(=O)c3c(C)noc3C)cc2C(=O)N([C@H](C)CO)C[C@@H]1C	none
O=C(C[C@H]1C[C@H]2c3cc(NC(=O)NC4CCCCC4)ccc3O[C@H]2[C@@H](CO)O1)NC1CCCC1	none
COc1ccccc1NC(=O)N(C)C[C@@H]1OCc2ccccc2-c2ccccc2C(=O)N([C@@H](C)CO)C[C@@H]1C	none
C[C@@H]1CN([C@@H](C)CO)C(=O)c2cc(NC(=O)c3ccncc3)ccc2O[C@@H](C)CCCCO[C@H]1CN(C)CC1CCCCC1	none
COc1ccc2c3c([nH]c2c1)[C@@H](CO)N(Cc1ccccc1OC)CC31CN(C)C1	none
